This is an account of results in article PMC8384837, “Expanding the binding specificity for RNA recognition by a PUF domain”.

What all share (experiment): yeast three-hybrid, YBZ-1, SC-Leu-His + 0.5 mM 3-AT, 4 days
Common to all, as to settings: tags: N-Gal4 AD-HA kept; label: inside an RPR1-promoter hybrid RNA with tandem MS2 sites; ssRNA

Test [1] deals with T1, PUM1 PUF domain R6-HWW (Homo sapiens, UniProt Q14671 828-1176, N1043H;Y1044W;Q1047W).
T1 sequence: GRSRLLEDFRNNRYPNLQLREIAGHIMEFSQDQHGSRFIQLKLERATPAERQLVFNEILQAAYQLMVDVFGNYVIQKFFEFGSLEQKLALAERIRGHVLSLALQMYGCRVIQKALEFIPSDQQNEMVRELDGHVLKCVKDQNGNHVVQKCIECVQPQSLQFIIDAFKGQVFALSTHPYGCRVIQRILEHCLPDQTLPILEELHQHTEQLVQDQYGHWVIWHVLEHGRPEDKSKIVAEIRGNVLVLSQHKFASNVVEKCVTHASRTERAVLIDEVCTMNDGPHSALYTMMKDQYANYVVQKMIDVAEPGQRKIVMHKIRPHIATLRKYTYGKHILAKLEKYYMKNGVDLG
In outline:
(§1)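 Matching RNA elements and Pumilio-1 PUF domain libraries, randomized at the three base-contacting residues of every repeat, were co-expressed from a centromeric plasmid in strain YBZ-1 (LexA–MS2 coat fusion, HIS3 reporter). The repeat regions were PCR-amplified and Illumina-sequenced from cells grown four days on SC-Leu (input) or SC-Leu-His + 0.5 mM 3-AT (selection). The interaction score is the log change in variant frequency from input to selection. It is computed in log2, with a pseudocount of 1 for absent variants.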

The target of test [2] is T2, PUM1 PUF domain R6-NWL (Homo sapiens, UniProt Q14671 828-1176, Y1044W;Q1047L).
T2 sequence: T1 sequence with H216N, W220L
The essentials: as §1

Test [3] deals with PUM1 PUF domain R3-GPR (Homo sapiens, UniProt Q14671 828-1176, C935G;R936P;Q939R). In outline: as §1
Test [4] concerns the target PUM1 PUF domain R3-IWG (Homo sapiens, UniProt Q14671 828-1176, C935I;R936W;Q939G). In outline:
as §1

Test [5] has as its target PUM1 PUF domain R2-VWW (Homo sapiens, UniProt Q14671 828-1176, N899V;Y900W;Q903W). The essentials: as §1
The target in test [6] is PUM1 PUF domain R2-FWW (Homo sapiens, UniProt Q14671 828-1176, N899F;Y900W;Q903W). The essentials:
as §1

Test [7] addresses PUM1 PUF domain R1-QCR (Homo sapiens, UniProt Q14671 828-1176, S863Q;R864C;Q867R). In outline:
as §1

In test [8] the target is PUM1 PUF domain R5-RQN (Homo sapiens, UniProt Q14671 828-1176, C1007R;R1008Q;Q1011N). The essentials: as §1
Test [9] has as its target PUM1 PUF domain R7-RRN (Homo sapiens, UniProt Q14671 828-1176, S1079R;N1080R;E1083N). The essentials:
as §1

Positions count from the first letter of the chain named.

Chain of PUM1 PUF domain R3-GPR (Q14671 828-1176 C935G/R936P/Q939R): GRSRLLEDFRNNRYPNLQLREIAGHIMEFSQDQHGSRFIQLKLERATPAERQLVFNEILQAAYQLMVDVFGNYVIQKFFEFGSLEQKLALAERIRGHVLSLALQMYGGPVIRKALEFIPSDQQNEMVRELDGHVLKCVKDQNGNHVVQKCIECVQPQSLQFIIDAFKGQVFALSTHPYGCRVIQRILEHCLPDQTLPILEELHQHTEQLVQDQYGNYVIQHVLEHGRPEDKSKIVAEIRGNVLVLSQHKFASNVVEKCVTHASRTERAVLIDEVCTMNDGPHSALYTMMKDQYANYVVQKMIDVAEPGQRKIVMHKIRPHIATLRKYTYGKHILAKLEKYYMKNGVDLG
Chain of PUM1 PUF domain R3-IWG (Q14671 828-1176 C935I/R936W/Q939G): as the sequence (Q14671 828-1176 C935G/R936P/Q939R) above, with G108I, P109W, R112G counted along it

For “GGCUAGAACUAGUGGAUCCCCCGGCGCCCGGCGGCUCGAGCCCGGGUAAGUGUAAAUAGUCUGCAUGCCGCCGGGCGCCAUGCCUGCAGGUCGACUCUAGAAAACAUG”, the binding signal in test [1] was 4.93 log2 enrichment (interaction score); in test [2], 5.32 log2 enrichment (interaction score); in [3], 0.81 log2 enrichment (interaction score); in test [4] it was 5.45 log2 enrichment (interaction score).

On to “GGCUAGAACUAGUGGAUCCCCCGGCGCCCGGCGGCUCGAGCCCGGGUAAGUGUAAAAAGUCUGCAUGCCGCCGGGCGCCAUGCCUGCAGGUCGACUCUAGAAAACAUG”, for which the figures for the binding signal in test [5] and in test [6] were 2.5 log2 enrichment (interaction score) and 4.3 log2 enrichment (interaction score), respectively.

Turning to “GGCUAGAACUAGUGGAUCCCCCGGCGCCCGGCGGCUCGAGCCCGGGUAAGUGUAAGUAGUCUGCAUGCCGCCGGGCGCCAUGCCUGCAGGUCGACUCUAGAAAACAUG”, the figures for the binding signal in test [3] and in test [4] were 1.82 log2 enrichment (interaction score) and 5.3 log2 enrichment (interaction score), respectively.

On to “GGCUAGAACUAGUGGAUCCCCCGGCGCCCGGCGGCUCGAGCCCGGGUAAGUGUAAAUUGUCUGCAUGCCGCCGGGCGCCAUGCCUGCAGGUCGACUCUAGAAAACAUG”, for which, in test [7], the binding signal was 1.4 log2 enrichment (interaction score).

“GGCUAGAACUAGUGGAUCCCCCGGCGCCCGGCGGCUCGAGCCCGGGUAAGUGUCAAUAGUCUGCAUGCCGCCGGGCGCCAUGCCUGCAGGUCGACUCUAGAAAACAUG”: the binding signal in [8] is 4.58 log2 enrichment (interaction score).

On to “GGCUAGAACUAGUGGAUCCCCCGGCGCCCGGCGGCUCGAGCCCGGGUAAGUGUAACUAGUCUGCAUGCCGCCGGGCGCCAUGCCUGCAGGUCGACUCUAGAAAACAUG”, for which, in test [3], the binding signal was 1.8 log2 enrichment (interaction score).

As for “GGCUAGAACUAGUGGAUCCCCCGGCGCCCGGCGGCUCGAGCCCGGGUAAGUUUAAAUAGUCUGCAUGCCGCCGGGCGCCAUGCCUGCAGGUCGACUCUAGAAAACAUG”, in test [9], the binding signal is 4.89 log2 enrichment (interaction score).

For the sequence “GGCUAGAACUAGUGGAUCCCCCGGCGCCCGGCGGCUCGAGCCCGGGUAAGUGUAAUUAGUCUGCAUGCCGCCGGGCGCCAUGCCUGCAGGUCGACUCUAGAAAACAUG”, the binding signal in test [3] is 3.57 log2 enrichment (interaction score); in [4], 3.86 log2 enrichment (interaction score).
